The values that follow come from PubChem BioAssay (NCATS).

Results filed as inconclusive are left out. Active and inactive are the calls of the source. Calls come from the whole dose curve; as a rule, active = well fitted cell-killing curve with a large enough effect; inconclusive = small, poorly fitted or top-dose-only effect; inactive = flat fitted curve, though single readings scatter.
Potency is the fitted concentration of half-maximal effect.

This test can be described thus: qHTS of pediatric cancer cell lines to identify multiple opportunities for drug repurposing: Confirmatory screen for SK-N-SH cells (AID 1347129).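 Note: cells exposed to compound for 48 h before viability read; nearly all actives have a fitted effect of over 60% in size.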 The settings on record: SK-N-SH neuroblastoma cell viability; series mostly up to 46.1 µM. The text has this: Drug repurposing or repositioning has been offered as a strategy for drug development in oncology programs. This approach has special potential for childhood cancers and other rare or orphan diseases, where the expected return on new drug development has been a disincentive to pharmaceuticals.
In this project we exploit the poly-pharmacology of drugs to discover new indications via phenotypic screening of a panel of 19 well-characterized cell lines derived from solid tumors seen in children and adolescents. The goal is to identify approved drugs with previously unrecognized anticancer properties that has the potential to reveal new mechanisms and biological processes involved in carcinogenesis or drug resistance. We employed a titration-based paradigm (quantitative high-throughput screening or qHTS), where all compounds were tested at multiple concentrations for their effect on cell viability. Concentration-response curves (CRCs) were derived directly from the primary screen, and both potency and efficacy values were used to identify compounds with robust bioactivity profiles. We screened the NIH Chemical Genomics Center (NCGC) Pharmaceutical Collection (NPC) and Mechanism Interrogation Plate (MIPE) small molecule collections of approved and investigational compounds against these cell lines; and measured metabolically active cells after 48 hours of compound treatment as a proxy for cell viability.
Assay Submitter: Nathalia J. Martinez, National Center for Advancing Translational Sciences, National Institutes of Health, Rockville, MD, USA; email: natalia.martinez@nih.gov
[1] Shen, M et al. Quantitative high-throughput phenotypic screening of pediatric cancer cell lines identifies multiple opportunities for drug repurposing. Oncotarget 2017 Dec 19;9(4):4758-4772. PMID 29435139.
The cells were obtained from University of North Carolina (UNC), Pediatric Preclinical Testing Program (PPT), and Coriell Institute (CI).
qHTS cell viability assay:
Cells were assayed in growth media at a density of 500-1,000 cells/well. Five microliters of cells were dispensed into 1,536-well, white, solid-bottom, TC-treated plates (Greiner Bio One) using a multidrop dispenser and incubated at 37 degrees C, 5% CO2, under a humidified atmosphere for 5 hours. Twenty-three nanoliters of compounds and controls (neutral control DMSO or positive control bortezomib at final concentration of 2.3 µM) were subsequently transferred by Kalypsys pintool. For primary screens, the MIPE collection was tested at 11-point dilutions (final concentrations range from 0.78 nM to 46 µM) and the NPC collection at 8-point dilutions (final concentrations range from 0.59 nM to 46 µM). Compounds tested in follow-up screens were assayed at 11-point dilutions. Cells were incubated for 48 hours, followed by addition of 3 µL of CellTiter-Glo (Promega). After a 15 min incubation at room temperature, samples were analyzed for luminescence intensity using a ViewLux High-throughput CCD imager equipped with clear filters.
In the case of `Cc1cnc(Nc2ccc(F)cc2Cl)nc1-c1c[nH]c(C(=O)N[C@H](CO)c2cccc(Cl)c2)c1`, the Potency is 18700 nM (active).

For `Cc1[nH]nc2ccc(-c3cncc(OC[C@@H](N)Cc4ccccc4)c3)cc12`, the Potency is 2150 nM (active).

With `CN1CCN(c2cc(C(=O)Nc3ccc4c(c3)-c3c(c(C(N)=O)nn3-c3ccc(F)cc3)CC4)c(Cl)cn2)CC1`, the Potency was 20900 nM (active).

`Cc1nc2ccc(CN(C)c3ccc(C(=O)N[C@@H](CCC(=O)O)C(=O)O)s3)cc2c(=O)[nH]1`: the Potency entry is “inactive”.

`CC[C@H]1CN2CCc3cc(OC)c(OC)cc3[C@H]2C[C@@H]1C[C@@H]1NCCc2cc(OC)c(OC)cc21`: the Potency was 332 nM (active).

Take `CC1=C(CO)C(=O)O[C@@H]([C@@H](C)[C@H]2CC[C@H]3[C@@H]4C[C@H]5O[C@]56[C@@H](O)C=CC(=O)[C@]6(C)[C@@H]4CC[C@]23C)C1`: the Potency entry was “inactive”.

Regarding `CC[C@@]1(O)C(=O)OCc2c1cc1n(c2=O)Cc2cc3cc(O)ccc3nc2-1`, the Potency was 1870 nM (active).

With `Cc1[nH]c2ccccc2c1CCNCc1ccc(C=CC(=O)NO)cc1`, the Potency was 469 nM (active).

For `CNC(=O)c1nn(C)c2c1C(C)(C)Cc1cnc(Nc3ccc(N4CCN(C)CC4)cc3)nc1-2`, the Potency was 1180 nM (active).

For `C[C@@H](Oc1cc(-n2cnc3ccc(CN4CCN(C)CC4)cc32)sc1C(N)=O)c1ccccc1C(F)(F)F`, the Potency was 13200 nM (active).

On to `CC(C)CC(=O)Nc1n[nH]c2c1CN(C(=O)C1CCN(C)CC1)C2(C)C`, for which the Potency is 4180 nM (active).

`Cc1cn2c(-c3cn[nH]c3)cnc2c(Nc2ccc(C(=O)N3CCNCC3)cc2F)n1`: the Potency is 7430 nM (active).

For `CN1CC[C@@H](c2c(O)cc(O)c3c(=O)cc(-c4ccccc4Cl)oc23)[C@@H](O)C1`, the Potency was 418 nM (active).

Turning to `CNC(=O)c1ccc(N2C(=S)N(c3cnc(C#N)c(C(F)(F)F)c3)C(=O)C23CCC3)cc1F`, the Potency entry was “inactive”.

For the compound `Cc1c(CN2CCN(S(C)(=O)=O)CC2)sc2c(N3CCOCC3)nc(-c3cnc(N)nc3)nc12`, the Potency was 2960 nM (active).

Turning to `CC(C)(C)NC(=O)[C@H]1CN(Cc2cccnc2)CCN1C[C@@H](O)C[C@@H](Cc1ccccc1)C(=O)N[C@H]1c2ccccc2C[C@H]1O`, the Potency result is “inactive”.

For the compound `CC[C@@H]1C(=O)N(C)c2cnc(Nc3ccc(C(=O)NC4CCC(N5CCN(CC6CC6)CC5)CC4)cc3OC)nc2N1C(C)C` (stereo not given in full), the Potency result was “inactive”.

As to `NC(=O)c1cccc2cn(-c3ccc([C@@H]4CCCNC4)cc3)nc12`, the Potency entry is “inactive”.

In the case of `COc1cc2c(NC3CCN(C(C)C)CC3)nc(C3CCCCC3)nc2cc1OCCCN1CCCC1`, the Potency was 7430 nM (active).

`CC(C)(C)OC(=O)Nc1ccc(-c2cc(C(=O)NCCCCCCC(=O)NO)no2)cc1`: the Potency is 2350 nM (active).

Take `CCNC(=O)Nc1ccc2ncc(Nc3ccc(C)cc3)nc2n1`: the Potency entry was “inactive”.

In the case of `CC[C@@H]1C(=O)N(C)c2cnc(Nc3ccc(C(=O)NC4CCN(C)CC4)cc3OC)nc2N1C1CCCC1`, the Potency was 6620 nM (active).

In the case of `CC1(C)OC2=C(C(=O)c3ccccc3C2=O)[C@H](NCc2ccccc2)[C@H]1O`, the Potency is 5900 nM (active).

Regarding `Cc1cc(Nc2cc(N3CCN(C)CC3)nc(Sc3ccc(NC(=O)C4CC4)cc3)n2)n[nH]1`, the Potency is 11800 nM (active).

Consider `C=C1C(=CC=C2CCC[C@]3(C)[C@@H]([C@H](C)C=C[C@H](C)C(C)C)CC[C@@H]23)C[C@@H](O)C[C@@H]1O`, for which the Potency result is “inactive”.

For `O=C(C=Cc1cccc(S(=O)(=O)Nc2ccccc2)c1)NO`, the Potency was 13600 nM (active).

`COc1cc2c(Oc3ccc(NC(=O)C4(C(=O)Nc5ccc(F)cc5)CC4)cc3F)ccnc2cc1OCCCN1CCOCC1`: the Potency is 1870 nM (active).

Turning to `Cc1cc(Nc2cc(NC(=O)c3c(Cl)cccc3Cl)ccn2)nc(N)n1`, the Potency was 13600 nM (active).

For the compound `Cc1ccc(C(=O)Nc2ccc(CN3CCN(C)CC3)c(C(F)(F)F)c2)cc1C#Cc1cnc2cccnn12`, the Potency is 1480 nM (active).

With `COc1cc(=C2C=c3ccccc3=N2)[nH]c1=Cc1[nH]c(C)cc1C`, the Potency is 1240 nM (active).

Consider `COc1ccc(-c2cc3c(C)nc(N)nc3n(C3CCC(OCCO)CC3)c2=O)cn1` (stereo not given), for which the Potency entry was “inactive”.

As to `O=C(NC1CCNCC1)c1[nH]ncc1NC(=O)c1c(Cl)cccc1Cl`, the Potency is 1050 nM (active).

As to `O=C(O)c1ccc2cc(-c3ccc(O)c(C45CC6CC(CC(C6)C4)C5)c3)ccc2c1`, the Potency entry was “inactive”.

`CC(C)C[C@H](NC(=O)CNC(=O)c1cc(Cl)ccc1Cl)B(O)O`: the Potency is 418 nM (active).

As to `CC(C)(O)c1cc2nc(-c3cnc(N)nc3)nc(N3CCOCC3)c2s1`, the Potency was 935 nM (active).

As for `COC(=O)Nc1ccc(-c2nc(N3CCOCC3)c3cnn(C4CCN(Cc5cccnc5)CC4)c3n2)cc1`, the Potency is 14800 nM (active).

With `C=CC(=O)Nc1cccc(Oc2nc(Nc3ccc(N4CCN(C)CC4)cc3)ncc2Cl)c1`, the Potency is 2960 nM (active).

Consider `OCCCNc1cc(-c2ccnc(Nc3cccc(Cl)c3)n2)ccn1`, for which the Potency is 148 nM (active).

In the case of `COc1c(OCCCN2CCOCC2)ccc2c3n(c(=NC(=O)c4cnc(N)nc4)nc12)CCN3`, the Potency is 2040 nM (active).

As to `COC(=O)[C@]12CCC(C)(C)C[C@@H]1[C@@H]1C(=O)C=C3[C@@]4(C)C=C(C#N)C(=O)C(C)(C)[C@@H]4CC[C@@]3(C)[C@]1(C)CC2`, the Potency is 2090 nM (active).
